# Test results taken from PubChem BioAssay AID743293 (Broad Institute, 2014).
# Measured potencies and affinities stand elsewhere. The source made the active and inactive calls.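 How the source made its calls: active means compounds lowering fluorescence with a fitted half-maximal concentration at or below a set limit tied to top dose; inconclusive means flat curve with 30 to 70% inhibition, or poor fit; inactive means the rest.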
# Biological target: Caspase-9 (Homo sapiens) (UniProt P55211)
# Experiment: inhibitors of purified CASP9 protease – biochemical, fluorescence, plate reader, cherry-picked samples, selectivity assay for caspase-6 inhibitor project, dose response (AID 743293)
# Sequence of Caspase-9 (Homo sapiens) (P55211 whole entry, looked up): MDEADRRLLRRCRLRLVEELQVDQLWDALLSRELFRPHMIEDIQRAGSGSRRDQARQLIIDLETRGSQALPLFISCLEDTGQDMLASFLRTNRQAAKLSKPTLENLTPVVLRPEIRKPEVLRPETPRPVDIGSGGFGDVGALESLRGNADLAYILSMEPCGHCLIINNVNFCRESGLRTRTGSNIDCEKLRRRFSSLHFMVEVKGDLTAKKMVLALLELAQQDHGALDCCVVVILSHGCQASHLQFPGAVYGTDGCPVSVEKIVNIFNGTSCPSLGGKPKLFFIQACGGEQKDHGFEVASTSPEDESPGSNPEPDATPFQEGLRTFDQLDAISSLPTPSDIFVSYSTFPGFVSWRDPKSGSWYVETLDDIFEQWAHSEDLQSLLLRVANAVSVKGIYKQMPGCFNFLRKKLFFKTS
smiles,measurement,value
CC(Cc1ccc(O)cc1)NCC(O)c1ccc(O)c(O)c1 (stereo unspecified),outcome,inactive
